# Several values for one entry are separate records, joined by “and”; a condition that tells them apart may be missing. Equal values may be shown once. The campaign covered roughly 420,000 compounds. About 50,000 (12%) were called active. Inconclusive results (about 26%) are left out. The call rests on the fitted dose curve; in most records, active means well fitted inhibition curve with a large enough effect; inconclusive means small, poorly fitted or top-dose-only effect; inactive means flat fitted curve, though single readings scatter. This excerpt belongs to a sample that is enriched for actives.
# Experiment: qHTS for Inhibitors of human tyrosyl-DNA phosphodiesterase 1 (TDP1): qHTS in cells in presence of CPT; further: nearly all actives have a fitted effect of over 55% in size
# Settings: chicken DT40 Tdp1-/-;hTDP1 cells + 20 nM CPT, ATP luminescence, 48 h; series mostly up to 46.2 µM; activity change, negative = growth inhibition: at the top concentration
# In short: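 Chicken DT40 Tdp1-/- cells stably complemented with human TDP1 were seeded at 400 cells/well in medium containing 20 nM camptothecin, exposed to pin-transferred compounds, and grown at 37 °C for at least 48 hr. Viability was read as ATP luminescence.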
# On the % scale 0 is the no-effect control and ±100 the full control effect; potency means the concentration at half of the fitted maximal effect.
SMILES,"activity change, negative = growth inhibition",Potency
Cc1cc(C(=O)OCC(=O)N2C(C)CCCC2C)c2ccccc2n1 (stereo not drawn),2.32% (inactive),
COP1(=O)C[C@@H](O)[C@@H](O)[C@@H](COCc2ccccc2)O1 (stereo partly drawn),13.7% (inactive),
CCCCn1c(N)c(N(CCOC)C(=O)c2cccc(OCc3ccccc3)c2)c(=O)[nH]c1=O,-10.2% (inactive),
Cc1ccccc1NC(=O)c1cc2c([nH]c1=O)CC(C)(C)CC2=O,6.13% (inactive),
COc1ccc(NC(=S)NCCNC(C)=O)cc1,-3.51% (inactive),
Cc1ccc(NC(=O)COc2ccc(/C=N\NC(=O)c3cccnc3)cc2)cc1C,-5.23% (inactive),
COc1ccc(C2/C=C\CN(CC(C)C)CC(=O)N2Cc2ccc(F)cc2)cc1 (stereo not drawn),-28.6% (inactive),
COc1ccc(C)c(Cn2c(-c3nonc3N)nc3ccccc32)c1,,2.59 µM (active)
Nc1nc(Nc2ccccc2)nc(NCCO)c1[N+](=O)[O-],-8.15% (inactive),
N#CCSc1ccccc1NC(=O)CN1C(=O)NC(CCc2ccccc2)C1=O (stereo not drawn),3.98% (inactive),
CCCCc1c(-c2ccc(Br)cc2)ncn1CCc1ccccc1OC,,1.3 µM (active)
CC1CCCCC12NC(=O)N(CC(=O)N1CCN(c3ccccc3)CC1)C2=O (stereo not drawn),-14.3% (inactive),
O=C1c2ccccc2C(=O)C1C(=O)C1CC1,-101% (inactive),
COCCN(C(=O)CCC(=O)Nc1nccs1)C(C(=O)NC(C)(C)C)c1ccc(Cl)cc1 (stereo not drawn),-4.68% (inactive),
Cc1nnc(N2CCCC(C(=O)NCCN(C)C)C2)c2nn(-c3ccccc3)c(C)c12 (stereo not drawn),-16.4% (inactive),
O=C(/C=C/c1ccc(F)cc1)Nc1cccc(S(=O)(=O)Nc2cccc(C(F)(F)F)c2)c1,,14.6 µM (active)
N#CCSc1nc2c(c(=O)n1Cc1ccccc1)C1(CCCC1)Cc1ccccc1-2,,16.4 µM (active)
N#Cc1c(C(F)(F)F)cc(-c2cccs2)nc1N1CCCCC1,-14.9% (inactive),
CCOc1ccc(CCNC(=O)Nc2ccccc2)cc1OCC,-29.2% (inactive),
CCCCCCCCCCOC(=O)C[N+](C)(C)CC1CCCCC1O (stereo not drawn),-13.4% (inactive),
Cc1cc(NC(=O)CCC(=O)N(c2cccc(F)c2)C(C(=O)NC2CCCC2)c2ccncc2)no1 (stereo not drawn),-3.74% (inactive),
NC(=O)COc1ccc(C23CC4CC(CC(C4)C2)C3)cc1,-20.8% (inactive),
CCOC(=O)C1(C)CCCN(C(=O)c2ccc(N(C)C)cc2)C1 (stereo not drawn),-27.8% (inactive),
O=C(Cn1cc(SCc2cccc(Cl)c2)c2ccccc21)N1CCCCC1,,18.4 µM (active)
Nc1nonc1-n1nnc(C(=O)N/N=C/c2ccc(Cl)cc2)c1-c1ccc2c(c1)OCO2,-20.4% (inactive),
CCC(=O)N1CCc2cc(CNC(=O)Nc3ccccc3Cl)ccc21,-29.4% (inactive),

SMILES,"activity change, negative = growth inhibition",Potency
CC(C)(C)c1ccc(S(=O)(=O)N2CCN(C(=O)c3ccc4c(c3)C(=O)N(Cc3ccncc3)C4=O)CC2)cc1,-0.99% (inactive),
CC(C)(C)c1ccc(C(=O)C[n+]2cccc3cc(Cl)ccc32)cc1,,5.01 µM (active)
Cc1ccc(S(=O)(=O)N(C)C)cc1NC(=O)c1ccccc1Br,9.43% (inactive),
COc1ccc(/C=C(/NC(=O)c2ccco2)C(=O)Nc2ccc(C(C)=O)cc2)cc1,6.29% (inactive),
COCCNC(=S)N1CCN(C)CC1,2.15% (inactive),
COc1cc(Cl)c(NC(=O)CC(C)S(=O)(=O)c2cc3c(cc2C)NC(=O)CO3)c(OC)c1 (stereo not drawn),-13.4% (inactive),
CCC(Oc1ccccc1)C(=O)OCC(=O)Nc1c(C)nn(-c2ccccc2)c1C (stereo not drawn),5.19% (inactive),
CCC1OC(C2CC2)CC2=C1C(=O)OC(C)(C)O2 (stereo not drawn),-4.59% (inactive),
CCCCSCCCNC(=O)C1CCC(CNS(=O)(=O)c2ccc(NC(C)=O)cc2)CC1 (stereo not drawn),-22.3% (inactive),
O=P(O)(O)OC[C@H](O)CO,-6.58% (inactive),
O=C(OCc1ccc([N+](=O)[O-])cc1)C1CC(=O)N(Cc2ccccc2Cl)C1 (stereo not drawn),-4.97% (inactive),
Cc1cc(=O)oc2c3c(cc(OCC(=O)NCCC(=O)N[C@@H](C)C(=O)O)c12)OC(C)(C)CC3,0.114% (inactive),
Nc1c(-c2cccc(Cl)c2)cnn1-c1cccc([N+](=O)[O-])c1,-19.7% (inactive),
Cc1ccc(-c2noc(CSc3nnc(-c4ccc(Cl)cc4)n3C)n2)cc1,,18.4 µM (active)
Cc1cc2c(cc1C)NC1(C[C@H]3CCC(=O)N4CC[C@@H](C1)[C@@H]34)C(=NC(C)(C)CC(C)(C)C)N2 (stereo partly drawn),,20.6 µM (active)
COCC(=O)N1CCCC(C(=O)c2ccc(C(F)(F)F)cc2)C1 (stereo not drawn),-21.2% (inactive),
CCOc1ccccc1-c1cc(C(=O)N2CCOCC2)c2ccccc2n1,-24.5% (inactive),
c1ccc(-n2nnnc2NC2CCCCCC2)cc1,-24.8% (inactive),
CC(=O)Nc1ccc(NC(=O)CSc2ncnc3c2cnn3Cc2ccccc2)cc1,3.41% (inactive),
CSc1nc(-c2ccccc2Cl)nc2c1Cc1c(CO)cnc(C)c1O2,,14.6 µM (active)
CCNc1nc(NC(C)C)nc(OCCOC(=O)c2ccccc2)n1,-18.3% (inactive),
COc1ccc(NS(=O)(=O)c2ccc(NC(=O)c3ccc(N(C)S(C)(=O)=O)cc3)cc2)cc1,,8.2 µM (active)
CCc1cc2c(NC3CCCC3)ncnc2s1,,7.31 µM (active)
O=C(NC(=S)NC1CCSC1=O)c1ccccc1F (stereo not drawn),5.66% (inactive),
CCOC(=O)c1cc(-c2sc(NC(=O)c3ccccc3)nc2C)n(Cc2ccccc2)n1,,16.4 µM (active)
CCOC(=O)C1CCN(S(=O)(=O)c2ccc3c(c2)N(C(C)=O)CCO3)CC1,-14.8% (inactive),

SMILES,"activity change, negative = growth inhibition",Potency
Cc1cc2c(cc3c(SCc4nc(-c5ccccc5)oc4C)nnc(C)n32)o1,,16.4 µM (active)
Cc1ccc(S(=O)(=O)NCC(=O)OCC(=O)N2CCc3ccccc32)cc1,-5.65% (inactive),
COC(=O)C1=C(C(=O)OC)[C@@H]2N(Cc3ccccc3)c3ccccc3[C@@]23C[C@@H](C(=O)OC)N(S(=O)(=O)c2ccc(C(F)(F)F)cc2)C3=N1,-26.2% (inactive),
COc1ccc(OC)c(NC(=O)Cc2cccs2)c1,-28.1% (inactive),
Cn1nccc1C(=O)NC1CCCc2c1cnn2-c1ccc(F)cc1F (stereo not drawn),,1.46 µM (active)
CS(=O)(=O)c1ccc2nc(NC(=O)c3ccc(N4CCCC4=O)cc3)sc2c1,-2.13% (inactive),
CCCCc1c(-c2ccc(Cl)cc2)ncn1CCc1ccccc1OC,,4.61 µM (active)
CC(=O)Nc1ccc(S(=O)(=O)Nc2nc(-c3ccc(C(C)(C)C)cc3)cs2)cc1,-4.81% (inactive),
CC(=O)c1c(C)[nH]c(C(=O)OCC(=O)Nc2c(C)n(C)n(-c3ccccc3)c2=O)c1C,-7.08% (inactive),
Cc1c(C)c2c(OCC(=O)N[C@@H](C(=O)O)c3ccccc3)cc3c(c2oc1=O)CCC(C)(C)O3,3.69% (inactive),
Cc1c(C(C)CCCO)oc(=O)c2c1Oc1c(C)c(C(C)C[C@@H](C)O)oc(=O)c1C2 (stereo partly drawn),4.27% (inactive),
COc1ccc(C(=O)N2CCC3(CCCN(C(c4ccccc4)c4ccccc4)C3)CC2)cc1,21% (inactive),
CCOC(=O)c1cc2n(c1N)-c1ccccc1C2=O,-15.1% (inactive),
O=S(=O)(NC1CC2CCC1C2)c1ccc(Cl)cc1 (stereo not drawn),-19.1% (inactive),
Cc1ccc(Sc2ccncc2S(N)(=O)=O)cc1,3.01% (inactive),
COCCC(=O)Nc1ccc2c(c1)CN(C(=O)CCOC)CC2,-9.78% (inactive),
Cc1ccc(SCC2=NNC(=O)C2)cc1,-7.49% (inactive),
CCN(CC(=O)Nc1ccc(OC)cc1)C(=O)c1ccc(=O)n(Cc2ccccc2)n1,-13.1% (inactive),
O=C(Nc1ccc(CN2CCOCC2)cc1)c1cc(Cl)ccc1Cl,-5.65% (inactive),
COc1cccc(OC)c1C(=O)Nc1sc2c(c1C(N)=O)CCCC2,3.81% (inactive),
O=C(COC(=O)Cc1ccc([N+](=O)[O-])cc1)NC1CCCCCC1,-14.7% (inactive),
CC(=O)c1c(C)[nH]c(C(=O)OCC(=O)Nc2sc3c(c2C#N)CCCC3)c1C,,16.4 µM (active)
COc1cccc(C(=O)Nc2ccc(NC(=O)c3ccco3)cn2)c1,-16.7% (inactive),
Cc1cc(C)nc(SCC(=O)c2ccc(Cl)cc2)n1,-14.4% (inactive),
CCOc1cccc(/C=N/NC(=S)NCCN2CCOCC2)c1O,,4.11 µM (active)
CCCNC(=O)c1c(N)n(-c2ccc(S(N)(=O)=O)cc2)c2nc3ccccc3nc12,-3.73% (inactive),

SMILES,"activity change, negative = growth inhibition",Potency
O=C(C1CCC(Cn2c(=O)c3sccc3n(Cc3ccccc3F)c2=O)CC1)N1CCCCC1 (stereo not drawn),,23.1 µM (active)
O=c1cnnc(Nc2ccccc2)[nH]1,-1.22% (inactive),
COCCN1Cc2cccc(C(=O)Nc3ccccc3OC)c2C1=O,-15% (inactive),
O=C(CN1CCN(c2ccccn2)CC1)Nc1ccc(Br)cc1,-23.7% (inactive),
COc1ccccc1C(=O)NCCC(=O)NC(C)CCc1ccccc1 (stereo not drawn),-16.7% (inactive),
COc1ccccc1CNC(=O)CNC(=O)c1cn(-c2ccccc2OC)c(=O)c2ccccc12,3.6% (inactive),
COc1ccc(CCNC(=O)CSc2nc3[nH]ncc3c(=O)n2-c2cccc(C(F)(F)F)c2)cc1OC,4.43% (inactive),
CCCNC(=O)C[C@@H]1CC[C@@H]2[C@H](COC[C@H](O)CN2C(=O)c2cc(Cl)cc(Cl)c2)O1,15.3% (inactive),
CCOC(=O)c1cc2c(=O)n3ccccc3nc2n(CC(C)C)c1=NC(=O)c1c(-c2c(F)cccc2Cl)noc1C,,16.4 µM (active) and 8.2 µM (active)
CC1(C(=O)NS(=O)(=O)c2ccccc2Cl)CCN1C(=O)c1cccc(F)c1 (stereo not drawn),-8.37% (inactive),
CCN(C(=O)CSc1nnnn1-c1ccc(OC)cc1)C1CCS(=O)(=O)C1 (stereo not drawn),4.62% (inactive),
COC(C[C@@H]1O[C@@H]1C(=O)[C@@H](C)OCc1ccccc1)OC,-25.6% (inactive),
Cc1cc([N+](=O)[O-])c(=O)[nH]c1C,-13.7% (inactive),
COC(=O)C1=C(C(=O)c2ccc(C)cc2)C(c2ccccc2)n2nnnc2N1 (stereo not drawn),6% (inactive),
CN(c1ccccc1)c1nc(N)c([N+](=O)[O-])c(NCc2ccco2)n1,3.35% (inactive),
CC(NS(=O)(=O)c1ccc(Cl)cc1)C(=O)Nc1ccc2c(c1)OCCO2 (stereo not drawn),0.47% (inactive),
Cc1ccc(CNC(=O)Cn2c(=O)ccc3cc(S(=O)(=O)N4CCCC4)ccc32)cc1,-22.5% (inactive),
c1ccc(-c2cnc(CN3CCN(c4ccccc4)CC3)o2)cc1,0.628% (inactive),
CCCCC1(C(=O)OCC)NC(c2ccc(O)cc2)C2C(=O)N(c3ccccc3)C(=O)C21 (stereo not drawn),,14.6 µM (active)
Cc1nnc(SCC(=O)Nc2ccc(S(=O)(=O)Nc3ccc(Cl)nn3)cc2)s1,-11.3% (inactive),
O=C(Cn1cc(C(F)(F)F)ccc1=O)Nc1ccc2c(c1)OCCO2,2.89% (inactive),
Nc1cc(=O)n(Cc2ccccc2)c(=O)n1Cc1ccccc1,-10.3% (inactive),
Cc1ccccc1NC(=O)c1cc(S(=O)(=O)Nc2cccc(C(=O)O)c2)ccc1Cl,-2.45% (inactive),
Cc1cccc(NC(=O)Cn2c(C(F)(F)F)nc3ccccc32)c1C,-26.9% (inactive),
COc1ccc(S(=O)(=O)N2CCN(C(=O)NC3CCCCC3)CC2)cc1,2.96% (inactive),

# Reference: PubChem BioAssay AID686979 (National Center for Advancing Translational Sciences (NCATS), 2013)
